Epigenetic reg = Quantitative High-Throughput Screen for Regulators of Epigenetic Control; murine LDR cells, GFP reporter derepression, 30 h; Potency, µM (highest dose often 53.9 µM), actives largely listed as activators; 0.2% of 280,000 active; AID 1865, 2009; active means well fitted activation curve with a large enough effect; further: nearly all actives have a fitted effect of over 60% in size
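Readout is the number of GFP-expressing murine LDR cells, counted by cytometry following washing. Cells were treated with compound for 30 h at 37 C; the stably integrated CMV-GFP locus is normally silent.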
TRHR enhancer = qHTS for Small Molecule Agonists and Allosteric Enhancers of Human TRH Receptor: Primary Screen for Enhancers. 0.66% of 360,000 active. Thyrotropin-releasing hormone receptor (Homo sapiens), P34981. enhancement, % at 2 µM. TRHR cells, fluo-8 calcium fluorescence, EC20 TRH enhancement; in the data active means enhancement above about 30%
Target sequence (P34981 whole entry, looked up): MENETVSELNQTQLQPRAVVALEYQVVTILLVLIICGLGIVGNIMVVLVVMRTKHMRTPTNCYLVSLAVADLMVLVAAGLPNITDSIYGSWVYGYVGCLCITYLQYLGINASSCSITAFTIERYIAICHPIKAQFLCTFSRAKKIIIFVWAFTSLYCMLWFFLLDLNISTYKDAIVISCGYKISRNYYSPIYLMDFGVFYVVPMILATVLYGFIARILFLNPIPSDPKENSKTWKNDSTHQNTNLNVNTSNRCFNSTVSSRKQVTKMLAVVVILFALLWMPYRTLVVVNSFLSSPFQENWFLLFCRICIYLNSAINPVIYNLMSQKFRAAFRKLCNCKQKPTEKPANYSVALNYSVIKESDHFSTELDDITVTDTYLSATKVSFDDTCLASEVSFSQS
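Enhancer read-out: after compound pinning and an initial kinetic agonist-mode read, an EC20 of TRH (10 nM final) was injected and fluo-8 calcium signal (Ex 480/Em 530) followed at 1 s/cycle for 100 cycles in TRHR-expressing cells.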
D1 PAM = Potentiators of Human D1 Dopamine Receptor: qHTS | potentiation, % at 10 µM | 0.036% of 360,000 active | HEK293 TREx D1 cells, calcium flux, dopamine EC20 potentiation; in the data active means potentiation above about 30%
D1 antag = Antagonist of Human D 1 Dopamine Receptor: qHTS; HEK293 TREx D1 cells, calcium flux, dopamine EC80; stronger effect = lower value; AID 504652, 2011; 3.2% of 360,000 active; activity change, negative = inhibition, % at 10 µM; D(1A) dopamine receptor (Homo sapiens), P21728; in the data active means activity change below about -30%
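Antagonism measured as reduced calcium response to an EC80 dopamine addition following 180 s compound pre-read; cells were inducible HEK293 Trex D1 plated overnight at 30 C, read kinetically at 1 cycle/sec.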
TRHR ag = qHTS for Small Molecule Agonists and Allosteric Enhancers of Human TRH Receptor: Primary Screen for Agonists. Thyrotropin-releasing hormone receptor (Homo sapiens), P34981. TRHR cells, calcium flux fluo-8, FDSS agonist mode. activation, % at 2 µM. 0.18% of 360,000 active. AID 493084, 2011
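Agonist-mode FDSS calcium read (Ex 480/Em 530, 1 s cycles) in 1536-well TRHR cells with fluo-8 dye, after 10-cycle baseline and 23 nL compound addition; TRH at EC20 (10 nM final) added afterwards for the enhancer phase.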
D1 ag = Allosteric Agonists of the Human D1 Dopamine Receptor: qHTS | D(1A) dopamine receptor (Homo sapiens), P21728 | 1% of 360,000 active | activation, % at 2 µM | HEK293 T-REx D1 cells, calcium flux, agonist mode
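Agonism was scored from calcium flux recorded over 180 s (1 read/s) after pintool compound addition, following a 10-cycle baseline. Cells were inducible force-coupled HEK293 TREx D1, plated overnight at 30 C and loaded with no-wash calcium dye.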
Numbers stand for hits; i = inactive; ? = inconclusive; nt = not tested or not shown; [ ] = remark or other dose. A selection: hits, their analogues and other compounds. The true share with any hit is near 4.6%. Unless noted, no stated cut-off is given here; in the data, active means activation above about 30%; inactive means the rest.

SMILES	Epigenetic reg	TRHR enhancer	D1 PAM	D1 antag	TRHR ag	D1 ag
Cc1ccc(OCc2cc(C(=O)N3CCN(C)C[C@@H]3c3ccccc3)no2)cc1C	nt	i	i	-30.6	i	i
CCn1c(/C(C#N)=N/O)nc2ccccc21	i	i	i	i	i	i
CC1CC(C)CN(CCCSc2ccccc2)C1 (centres undefined)	i	32	i	i	i	i
CCOc1ccc(C(=O)c2oc3ccccc3c2NC(=O)c2cc(=O)c3ccc(C)cc3o2)cc1	i	i	i	i	i	i
O=C(N/N=C\c1ccccc1O)c1ccccc1O	i	nt	nt	nt	nt	nt
Oc1ccccc1Nc1nc(NCc2ccco2)c2ccccc2n1	i	i	i	i	i	i
CCOC(=O)N1CCN(C(=O)c2cccc(NC(=O)c3ccco3)c2)CC1	i	i	i	-63	i	i
Cc1ccc(NC(=O)N2CCc3c([nH]c4ccccc34)C2c2ccccc2F)c(Cl)c1 (centres undefined)	i	i	i	i	i	i
Cn1c(=O)n(C)c2cc(NS(=O)(=O)c3ccc(C(C)(C)C)cc3)ccc21	i	i	i	i	i	i
O=C(Cn1c2ccccc2c(=O)c2ccccc21)N/N=C/c1ccc(N2CCCC2)c([N+](=O)[O-])c1	i	i	i	i	i	i
Cc1ccccc1NC(=O)N1CCC(C(=O)c2ccc(F)cc2)CC1	i	i	i	i	i	i
COc1ccc(Cc2noc(CN3CCN(Cc4cccc(Cl)c4)CC3)n2)cc1OC	i	i	i	i	i	i
COc1ccc(-c2cc3ccc(O)c(CN4CCCC(C)C4)c3oc2=O)cc1OC (centres undefined)	i	i	i	i	32	i
Cc1cc(C)n2nc(SCC(=O)Nc3ccccc3)nc2n1	i	i	i	i	i	i
OC[C@H]1O[C@@H](O[C@@H]2[C@@H](CO)O[C@@](O)(CO)[C@H]2O)[C@H](O)[C@@H](O)[C@H]1O	nt	i	i	-36	i	i
CCn1c(/C(C#N)=C/c2ccccc2Cl)nc2ccccc21	i	49.6	i	i	i	i
Cc1ccc(C(=O)Cn2c3c(sc2=N)CCCC3)cc1	i	nt	nt	nt	nt	nt
Cn1c(-c2c(N)n(CCCc3ccccc3)c3nc4ccccc4nc23)nc2ccccc21	?	i	i	i	i	52
Cc1cc(C)cc(N2CCn3c2nc2c3c(=O)n(Cc3c(F)cccc3Cl)c(=O)n2C)c1	i	i	i	-31	i	i
COc1ccc(CCNC(=O)C2CCC(C(C)(C)C)CC2)cc1OC (centres undefined)	nt	i	i	-63.0	i	i
O=S(=O)(Nc1ccc(N2CCCCC2)cc1)c1ccc(F)c(F)c1	i	i	i	i	i	58
S=c1[nH]nc(COc2ccccc2)n1/N=C/c1ccncc1	i	i	i	nt	i	i
COc1ccc(NC(=O)c2cc3c(=O)n(Cc4cccnc4)ccc3nc2C)cc1Cl	i	i	i	i	i	i
Cn1cnc([N+](=O)[O-])c1Sc1ccc(C(C)(C)C)cc1	i	i	i	i	i	35.2
Cc1ccc2nc(CSc3nnc(NC(=O)COc4ccccc4F)s3)cc(=O)n2c1	i	i	i	i	i	i
SMILES	Epigenetic reg	TRHR enhancer	D1 PAM	D1 antag	TRHR ag	D1 ag
Cc1c(Cl)cccc1NC(=O)c1cc2sccc2n1Cc1ccc(F)cc1	i	i	i	i	i	i
N#Cc1c(N)n(CCc2ccc(F)cc2)c2nc3ccccc3nc12	i	i	i	i	i	i
Cc1cccc(N2CCN(S(=O)(=O)c3cc(C(=O)Nc4ccc(Oc5ccccc5)cc4)ccc3F)CC2)c1C	i	i	i	i	i	i
Cc1ccc(NC(=O)c2ncoc2-c2ccco2)cc1Cl	i	i	i	i	i	i
CCCC[C@@H]1C[C@H]1C(NC(=O)c1cccnc1)c1ccc(-c2ccccc2)cc1 (some centres undefined)	i	nt	nt	nt	nt	nt
O=C(NC(CC(=O)N1CCCC(C(F)(F)F)C1)c1ccccc1)c1ccccc1Cl (centres undefined)	nt	33	i	i	i	i
CCOC(=O)c1c(/C=N/Nc2ccccc2)c2sc(C)cc2n1C	nt	i	i	i	i	i
Cc1ccc(C2=NN(S(C)(=O)=O)C(c3cccs3)C2)cc1 (centres undefined)	i	i	i	-48.4	i	i
Cc1ccc(S(=O)(=O)/C=C\C#N)cc1	i	nt	nt	nt	nt	nt
CC(C)n1c(-c2ccc(N(C)C)cc2)nc2ccccc21	i	i	i	-43	i	i
CC(=O)N1CCN(C(=O)CCc2c[nH]c3ccccc23)CC1	i	i	i	-34.1	i	i
Cc1ccc(NC(=O)C2(C)Cc3ccccc3C(=O)O2)c(C)c1 (centres undefined)	i	50	i	i	i	i
COc1cccc(CN(C)C(=O)c2ccc(NS(=O)(=O)c3ccc(F)cc3)cc2)c1OC	nt	i	i	i	i	i
COc1cc(C2c3c(oc4ccc(F)cc4c3=O)C(=O)N2c2nc(C)c(C)s2)cc(OC)c1OC (centres undefined)	i	i	i	i	i	52.0
CSc1oc(-c2ccco2)nc1S(=O)(=O)c1ccccc1	i	i	i	i	i	i
N#CCCN(CCN1CCCC1)S(=O)(=O)c1ccc(-c2ccc([N+](=O)[O-])cc2)cc1	i	i	i	i	i	39
O=C(NCCCN1CCN(c2ccccc2F)CC1)c1ccc2nc(Cc3ccccc3)oc2c1	i	i	i	-49	i	i
CCOc1ccc(C(=O)NCc2nnnn2-c2ccc(C)c(C)c2)cc1OCC	i	i	i	i	i	i
